Measurements taken from PubChem BioAssay (EPA / NIEHS).
Activity calls are given as the source filed them. Rule for the calls: active = hit-call score of the fitted dose curve at least 0.9, where 1 is the maximum; inactive = score below 0.9.

Legend:
Conditions in all cases: mRNA level, 48 h; actives raise or lower the signal
[1] = read-out: Bcl-2 (BAD) gene, BAD (gene 572); test: LTEA_HepaRG_BAD: Life Technologies and Expression Analysis (LTEA) Assay for Bcl-2 (BAD) gene using HepaRG (AID 2283469)
Procedure, shortened: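 Activity values reflect up- or down-regulation of BAD mRNA in human HepaRG hepatic cells treated 48 h in serum-free medium, with eight-point half-log dosing capped at 100 uM and 0.5% DMSO vehicle.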

[2] = read-out: Bcl-2 (BAX) gene, BAX (gene 581); test: LTEA_HepaRG_BAX: Life Technologies and Expression Analysis (LTEA) Assay for Bcl-2 (BAX) gene using HepaRG (AID 2283470)
Procedure, shortened: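 Human HepaRG cells treated in duplicate for 48 h across eight concentrations (max 100 uM, 0.5% DMSO); BAX expression measured by qRT-PCR.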

[3] = read-out: adenosine kinase (ADK) gene, ADK (gene 132); test: LTEA_HepaRG_ADK: Life Technologies and Expression Analysis (LTEA) Assay for adenosine kinase (ADK) gene using HepaRG (AID 2283471)
Procedure, shortened: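 Differentiated HepaRG cells dosed 48 h in serum-free induction medium, 0.5% DMSO vehicle, eight half-log concentrations from 100 uM, in duplicate. ADK mRNA by TaqMan qRT-PCR normalised to ACTB, GAPDH, POLR2A; bidirectional fit versus DMSO.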

[4] = read-out: Alpha-fetoprotein (AFP) gene, AFP (gene 174); test: LTEA_HepaRG_AFP: Life Technologies and Expression Analysis (LTEA) Assay for Alpha-fetoprotein (AFP) gene using HepaRG (AID 2283472)
Procedure, shortened: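 Measures AFP mRNA change in HepaRG after 48 h chemical exposure (8 half-log concentrations, highest 100 uM, 0.5% DMSO). Fold change relative to DMSO, fitted in both directions.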

[5] = read-out: Apolipoprotein A-V (APOA5) gene, APOA5 (gene 116519); test: LTEA_HepaRG_APOA5: Life Technologies and Expression Analysis (LTEA) Assay for Apolipoprotein A-V (APOA5) gene using HepaRG (AID 2283474)
Procedure, shortened: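 HepaRG, 48 h chemical exposure in serum-free induction medium, 8-pt half-log series (top 100 uM), 0.5% DMSO vehicle, duplicates. Readout: APOA5 mRNA by qRT-PCR, housekeeping-normalized; bidirectional fit vs DMSO baseline.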

[6] = read-out: Apoptosis regulator Bcl-2 (Homo sapiens) (UniProt P10415); test: LTEA_HepaRG_BCL2: Life Technologies and Expression Analysis (LTEA) Assay for Bcl-2 gene using HepaRG (AID 2283475)
Procedure, shortened: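 Each chemical was tested in duplicate on HepaRG cultures held in serum-free induction medium for 48 h, highest concentration 100 uM with half-log dilutions. Transcript levels came from multiplexed qRT-PCR, normalised to housekeeping genes; activity was scored in either direction relative to DMSO.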

[7] = read-out: Bcl-2 (BID) gene, BID (gene 637); test: LTEA_HepaRG_BID: Life Technologies and Expression Analysis (LTEA) Assay for Bcl-2 (BID) gene using HepaRG (AID 2283476)
Procedure, shortened: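 Assay used HepaRG hepatic cells treated 48 h in serum-free medium with half-log dilutions from 100 uM. Endpoint: BID mRNA, qRT-PCR, normalized to ACTB/GAPDH/POLR2A.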

Caspase-3 (Homo sapiens) = Caspase-3 (Homo sapiens) (UniProt P42574); test: LTEA_HepaRG_CASP3: Life Technologies and Expression Analysis (LTEA) Assay for cysteine-aspartic acid protease (CASP3) using HepaRG (AID 2283477)
Sequence of Caspase-3 (Homo sapiens) (P42574 whole entry, looked up): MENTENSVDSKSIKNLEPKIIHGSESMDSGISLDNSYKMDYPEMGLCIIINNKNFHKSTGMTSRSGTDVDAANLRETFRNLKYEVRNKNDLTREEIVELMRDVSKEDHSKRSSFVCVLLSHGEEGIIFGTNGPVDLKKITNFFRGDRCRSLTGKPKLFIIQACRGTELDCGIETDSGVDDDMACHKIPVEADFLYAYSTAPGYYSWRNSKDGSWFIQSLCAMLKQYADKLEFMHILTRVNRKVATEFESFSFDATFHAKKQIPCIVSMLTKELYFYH
Procedure, shortened: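 HepaRG, 48 h exposure, 8 conc. (top 100 uM, half-log steps, duplicate), 0.5% DMSO vehicle; qRT-PCR of CASP3 transcript, housekeeping-normalised (ACTB/GAPDH/POLR2A); bidirectional curve fit vs DMSO baseline.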

[8] = read-out: Cytochrome P450 (CYP1A2), CYP1A2 (gene 1544); test: LTEA_HepaRG_CYP1A2: Life Technologies and Expression Analysis (LTEA) Assay for Cytochrome P450 (CYP1A2) using HepaRG (AID 2283479)
Procedure, shortened: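 HepaRG, 48 h exposure, top 100 uM, half-log 8-pt, 0.5% DMSO vehicle, duplicates. Readout: TaqMan qRT-PCR of CYP1A2 mRNA, housekeeping-normalized (ACTB/GAPDH/POLR2A). Gain/loss fit relative to DMSO baseline.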

[9] = read-out: cysteine-aspartic acid protease (CASP8), CASP8 (gene 841); test: LTEA_HepaRG_CASP8: Life Technologies and Expression Analysis (LTEA) Assay for cysteine-aspartic acid protease (CASP8) using HepaRG (AID 2283480)
Procedure, shortened: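 Concentration-response in duplicate up to 100 uM (half-log steps, 0.5% DMSO) on differentiated HepaRG cultures for 48 h. Expression change of CASP8 mRNA is determined by TaqMan qRT-PCR with housekeeping-gene normalization.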

[10] = read-out: Cytochrome P450 (CYP2B6), CYP2B6 (gene 1555); test: LTEA_HepaRG_CYP2B6: Life Technologies and Expression Analysis (LTEA) Assay for Cytochrome P450 (CYP2B6) using HepaRG (AID 2283481)
Procedure, shortened: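 Read-out is CYP2B6 mRNA by TaqMan qRT-PCR, normalized to three housekeeping genes and fitted bidirectionally against 0.5% DMSO baseline. Human HepaRG cells received test chemicals for 48 h, top concentration 100 uM, half-log dilutions.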

[11] = read-out: Cytochrome P450 2C19 (Homo sapiens) (UniProt P33261); test: LTEA_HepaRG_CYP2C19: Life Technologies and Expression Analysis (LTEA) Assay for CYP2C19 using HepaRG (AID 2283482)
Procedure, shortened: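 HepaRG, 48 h chemical exposure, 8-pt half-log series from 100 uM in 0.5% DMSO, duplicates. Readout: CYP2C19 mRNA by TaqMan qRT-PCR, housekeeping-normalized. Bidirectional fit vs DMSO baseline; phenobarbital 1mM as induction control.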

CYP2C8 (gene 1558) = test: LTEA_HepaRG_CYP2C8: Life Technologies and Expression Analysis (LTEA) Assay for CYP2C8 using HepaRG (AID 2283483)
Procedure, shortened: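 This is a transcriptional endpoint in HepaRG cultures: 48 h exposure, highest concentration 100 uM. CYP2C8 mRNA is quantified by TaqMan qRT-PCR.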

CYP2C9 (gene 1559) = test: LTEA_HepaRG_CYP2C9: Life Technologies and Expression Analysis (LTEA) Assay for CYP2C9 using HepaRG (AID 2283484)
Procedure, shortened: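 Eight-point concentration-response (highest 100 uM, half-log dilutions) in HepaRG cells for 48 h; CYP2C9 expression by qRT-PCR normalized to ACTB, GAPDH, POLR2A. Bidirectional fit, DMSO baseline.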

CYP2E1 (gene 1571) = test: LTEA_HepaRG_CYP2E1: Life Technologies and Expression Analysis (LTEA) Assay for CYP2E1 using HepaRG (AID 2283485)
Procedure, shortened: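 Assay uses 48 h exposure of HepaRG hepatic cells, eight concentrations to 100 uM. Expression of CYP2E1 is quantified by TaqMan qRT-PCR with ACTB, GAPDH and POLR2A normalization; curves fitted in both directions relative to vehicle.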

CYP4A11 (gene 1579) = test: LTEA_HepaRG_CYP4A11: Life Technologies and Expression Analysis (LTEA) Assay for CYP4A11 using HepaRG (AID 2283486)
Procedure, shortened: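 CYP4A11 transcript levels were quantified by TaqMan qRT-PCR after HepaRG human liver cells were treated for 48 hours with test chemicals (top 100 uM, half-log dilutions, 0.5% DMSO). Gain or loss of signal was fitted relative to DMSO.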

[12] = read-out: Cytochrome P450 3A4 (Homo sapiens) (UniProt P08684); test: LTEA_HepaRG_CYP3A4: Life Technologies and Expression Analysis (LTEA) Assay for CYP3A4 using HepaRG (AID 2283487)
Procedure, shortened: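 Differentiated HepaRG cells in serum-free induction medium exposed in duplicate for 48 h to 8 half-log concentrations up to 100 uM in 0.5% DMSO. CYP3A4 mRNA measured by qRT-PCR normalized to ACTB, GAPDH and POLR2A; bidirectional fit versus DMSO.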

[13] = read-out: DNA damage-inducible transcript 3 (DDIT3), DDIT3 (gene 1649); test: LTEA_HepaRG_DDIT3: Life Technologies and Expression Analysis (LTEA) Assay for DNA damage-inducible transcript 3 (DDIT3) using HepaRG (AID 2283488)
Procedure, shortened: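 Eight-point concentration-response (100 uM highest, half-log dilutions) in HepaRG, 48 h, duplicate wells. Endpoint: qRT-PCR mRNA, normalized (ACTB, GAPDH, POLR2A), bidirectional fitting with DMSO as baseline.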

[14] = read-out: Cytochrome P450 (CYP24A1), CYP24A1 (gene 1591); test: LTEA_HepaRG_CYP24A1: Life Technologies and Expression Analysis (LTEA) Assay for Cytochrome P450 (CYP24A1) using HepaRG (AID 2283478)
Procedure, shortened: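 qRT-PCR read-out: CYP24A1 transcript levels normalized to three housekeeping genes, bidirectional curve fits against 0.5% DMSO baseline. Human HepaRG cells treated 48 h with chemicals at eight concentrations from 100 uM in half-log steps.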

Measured: AC50

Sequence of Apoptosis regulator Bcl-2 (Homo sapiens) (P10415 whole entry, looked up): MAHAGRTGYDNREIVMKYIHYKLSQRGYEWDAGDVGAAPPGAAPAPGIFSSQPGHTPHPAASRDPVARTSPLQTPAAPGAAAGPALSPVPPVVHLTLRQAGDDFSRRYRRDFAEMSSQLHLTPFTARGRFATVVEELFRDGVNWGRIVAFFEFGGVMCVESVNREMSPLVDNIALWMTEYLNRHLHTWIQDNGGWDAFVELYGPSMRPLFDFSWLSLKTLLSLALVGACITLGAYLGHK
Sequence of Cytochrome P450 2C19 (Homo sapiens) (P33261 whole entry, looked up): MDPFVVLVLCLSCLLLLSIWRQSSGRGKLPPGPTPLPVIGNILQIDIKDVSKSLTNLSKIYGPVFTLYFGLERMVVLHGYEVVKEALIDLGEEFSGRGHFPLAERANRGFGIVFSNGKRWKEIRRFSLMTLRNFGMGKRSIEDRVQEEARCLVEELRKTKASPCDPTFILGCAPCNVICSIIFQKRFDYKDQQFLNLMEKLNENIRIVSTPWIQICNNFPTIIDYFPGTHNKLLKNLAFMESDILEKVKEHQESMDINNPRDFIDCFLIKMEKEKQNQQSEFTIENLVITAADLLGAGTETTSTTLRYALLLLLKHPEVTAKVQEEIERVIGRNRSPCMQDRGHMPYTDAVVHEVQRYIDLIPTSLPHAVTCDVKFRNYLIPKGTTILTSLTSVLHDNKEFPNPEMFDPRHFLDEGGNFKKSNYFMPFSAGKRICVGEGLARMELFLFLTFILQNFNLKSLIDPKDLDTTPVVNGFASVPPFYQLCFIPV
Sequence of Cytochrome P450 3A4 (Homo sapiens) (P08684 whole entry, looked up): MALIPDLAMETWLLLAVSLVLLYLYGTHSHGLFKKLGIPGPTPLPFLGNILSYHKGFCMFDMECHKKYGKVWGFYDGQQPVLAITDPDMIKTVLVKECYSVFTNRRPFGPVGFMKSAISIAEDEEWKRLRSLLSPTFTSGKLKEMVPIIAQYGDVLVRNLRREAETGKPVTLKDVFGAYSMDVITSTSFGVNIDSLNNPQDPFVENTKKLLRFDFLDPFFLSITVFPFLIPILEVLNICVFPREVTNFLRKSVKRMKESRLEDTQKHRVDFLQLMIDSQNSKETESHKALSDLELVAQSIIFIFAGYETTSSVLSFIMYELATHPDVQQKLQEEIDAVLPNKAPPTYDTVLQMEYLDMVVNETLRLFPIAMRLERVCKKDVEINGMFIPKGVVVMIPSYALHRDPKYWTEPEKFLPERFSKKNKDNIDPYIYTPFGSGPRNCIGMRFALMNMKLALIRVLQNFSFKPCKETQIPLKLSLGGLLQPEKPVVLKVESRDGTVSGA

C#CCOS(=O)OC1CCCCC1Oc1ccc(C(C)(C)C)cc1 (stereo not drawn)
active: [3] 30.1 µM | [4] 29.5 µM | [6] 81.7 µM | [7] 11.4 µM | Caspase-3 (Homo sapiens) 29 µM | [9] 31.3 µM | [10] 26.6 µM | [11] 26.3 µM | CYP2C8 (gene 1558) 29.9 µM | CYP2C9 (gene 1559) 25.6 µM | CYP2E1 (gene 1571) 22.6 µM | CYP4A11 (gene 1579) 25.9 µM | [12] 28.8 µM | [13] 15.2 µM
inactive: [1] | [2] | [5] | [8]

COC(=O)c1ccccc1C(=O)OC
not listed: [14]
inactive: all other assays above

N#CC(CCc1ccc(Cl)cc1)(Cn1cncn1)c1ccccc1 (stereo not drawn)
inactive: [1] | [3] | [7] | Caspase-3 (Homo sapiens) | [9]
active: [2] 68 µM | [4] 15.8 µM | [5] 50 µM | [6] 66.7 µM | [8] 85.6 µM | [10] 50 µM | [11] 76.1 µM | CYP2C8 (gene 1558) 73.7 µM | CYP2C9 (gene 1559) 59.8 µM | CYP2E1 (gene 1571) 27.3 µM | CYP4A11 (gene 1579) 38.8 µM | [12] 85.9 µM | [13] 34.8 µM

C=CCC1=C(C)[C@@H](OC(=O)[C@@H]2[C@@H](C=C(C)C)C2(C)C)CC1=O
active: [4] 50 µM | [10] 85.4 µM | CYP2E1 (gene 1571) 62.1 µM | CYP4A11 (gene 1579) 88.3 µM
not listed: [14]
inactive: all other assays above

COC(=O)C=C(C)OP(=O)(OC)OC
not listed: [5]
inactive: all other assays above

CON(C)C(=O)Nc1ccc(Cl)c(Cl)c1
active: [4] 74.2 µM | [8] 29.8 µM | [10] 24 µM | [11] 65.1 µM | CYP2E1 (gene 1571) 77.6 µM | CYP4A11 (gene 1579) 86.6 µM | [12] 78.6 µM
not listed: [14]
inactive: all other assays above
